Test [1] addresses Luciferin 4-monooxygenase (Photinus pyralis) (UniProt P08659). The test is described as follows: qHTS assay to identify small molecule inhibitors of firefly luciferase (AID 1224835). Note: nearly all actives have a fitted effect of over 25% in size. Note: potency is the fitted concentration of half-maximal effect. A digest of the protocol: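 Inhibition of purified Photinus luciferase is measured by luminescence. Substrate levels (D-luciferin, ATP) sit at their KM values. Each compound is tested in a concentration series.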
A general note: qHTS replaces the single test concentration by a dilution series.

A short description of test [2]: qHTS assay to identify small molecule agonists of the constitutive androstane receptor (CAR) signaling pathway - cell viability counter screen (AID 1224836). Note: nearly all actives have a fitted effect of over 45% in size. In outline: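 Viability read-out: CellTiter-Fluor fluorescence after 23 h compound exposure at 37 C/5% CO2 in double-stable HepG2-CYP2B6-hCAR cells, with PK11195 present at 0.75 uM final; compounds tested in 15-point titration.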

The nature of test [3]: qHTS assay to identify small molecule antagonists of the constitutive androstane receptor (CAR) signaling pathway - cell viability counter screen (AID 1224837). Note: nearly all actives have a fitted effect of over 45% in size. A digest of the protocol:
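Using CellTiter-Fluor, viability is scored in HepG2 cells stably carrying hCAR and a 2.2kb CYP2B6 reporter after 23 hr compound exposure across 15 concentrations, with CITCO present at 50 nM.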

In test [4] the target is Nuclear receptor subfamily 1 group I member 3 (Homo sapiens) (UniProt Q14994). The test can be described thus: qHTS assay to identify small molecule antagonists of the constitutive androstane receptor (CAR) signaling pathway (AID 1224838).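 Note: HepG2 cells stably expressing hCAR with CYP2B6 luciferase reporter stimulated by CITCO; nearly all actives have a fitted effect of over 40% in size.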 In outline:
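Reporter luminescence was quantified after 24 h exposure of hCAR/CYP2B6-2.2kb double-stable HepG2 cells to compounds at 15 concentrations in the presence of 50 nM CITCO final.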

Test [5] shares this target. The test is described as follows: qHTS assay to identify small molecule agonists of the constitutive androstane receptor (CAR) signaling pathway (AID 1224839).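 For activation: HepG2 cells stably carrying human CAR and a CYP2B6 luciferase reporter.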 Note: nearly all actives have a fitted effect of over 15% in size. Note: potency is the fitted concentration of half-maximal effect. In outline:
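Luminescence read-out (ONE-Glo, 30 min, room temperature) from double-stable HepG2-CYP2B6-hCAR cells exposed 24 h to 15-point compound series in presence of 0.75 uM PK11195 final.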

Test [6] is described as follows: qHTS assay to identify small molecule antagonists of the estrogen related receptor signaling pathway with the pleiotropic PPARgamma coactivator (PGC) from Tox21 10K library - cell viability counter screen (AID 1224840; active = well fitted cell-killing curve with a large enough effect in the repeat runs, not every such curve was filed as active; note: nearly all actives have a fitted effect of over 40% in size). A digest of the protocol: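 Here the PGC/ERR cells serve as a cytotoxicity control: they are exposed to compounds for 17.5 hours at 37 C, and live-cell signal is quantified using CellTiter-Fluor fluorescence.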

Test [7] can be described thus: qHTS assay to identify small molecule antagonists of the estrogen related receptor signaling pathway with the pleiotropic PPARgamma coactivator (PGC) from Tox21 10K library (AID 1224841; call rule not given here; note: actives are mostly falling curves and most rising ones were filed inactive; nearly all actives have a fitted effect of over 50% in size; note: potency is the fitted concentration of half-maximal effect). In outline: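 Each well held 2,000 PGC/ERR cells, pre-incubated six hours (37 C, 5% CO2). Test substances in DMSO were added by pin tool and left for 18 h at 37 C before luciferase detection by One-Glo.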

A short description of test [8]: qHTS assay to identify small molecule agonists of the estrogen related receptor signaling pathway with the pleiotropic PPARgamma coactivator (PGC) from Tox21 10K library (AID 1224842). Note: nearly all actives have a fitted effect of over 15% in size. A digest of the protocol: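 Luminescence from One-Glo (30 min, room temperature) measured after PGC/ERR cells had 18 h at 37 C with pinned compound (23 nL in DMSO). Cells had been seeded at 2,000 per well and pre-incubated 6 h.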

For test [9], the target named is Thyrotropin receptor (Homo sapiens) (UniProt P16473). The test can be described thus: qHTS assay to identify small molecule agonists of the thyroid stimulating hormone receptor (TSHR) signaling pathway (AID 1224843; calls by dose curve; note: nearly all actives have a fitted effect of over 45% in size). In outline:
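HEK293 cells stably bearing the thyrotropin receptor were plated at 800 cells/well and challenged with compound (30 min, RT). Accumulated cAMP was quantified via cAMP-d2 competing for cryptate-tagged antibody.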

The nature of test [10]: qHTS assay to identify small molecule agonists of the hypoxia (HIF-1) signaling pathway - cell viability counter screen (AID 1224844; calls by dose curve; note: nearly all actives have a fitted effect of over 50% in size). In outline:
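Multiplexed with the HRE beta-lactamase assay, this viability read used CellTiter-Glo luminescence (30 min, RT) on HRE-bla ME-180 cells treated 17 hrs with compounds in 0.5% dialyzed FBS medium.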

Test [11] in a line: qHTS assay to identify small molecule agonists of H2AX (AID 1224845; active = well fitted activation curve with a large enough effect in the signal ratio in the repeat runs, not every such curve was filed as active; the % refers to the signal ratio). A digest of the protocol:
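Phospho-H2AX Ser139 measured by HTRF (ex 320 nm; em 665 and 620 nm) after 24 hr antibody incubation. Compounds, 15 concentrations, 0.76% DMSO, were applied to CHO-K1 cells for 3hr at 37C before lysis.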

Test [12] can be described thus: qHTS assay to identify small molecule agonists of the hypoxia (HIF-1) signaling pathway (AID 1224846; active = well fitted activation curve with a large enough effect in the signal ratio in the repeat runs, not every such curve was filed as active; the % refers to the signal ratio). A digest of the protocol: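 Hypoxia-pathway activation was scored as increased beta-lactamase from an HRE-controlled reporter in ME-180 cells; plated at 2,000 cells per well with 0.5% dialyzed FBS, they were exposed 17 hrs to compounds and then given CCF4-AM.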

The nature of test [13]: qHTS assay to identify small molecule agonists of H2AX - cell viability counter screen (AID 1224847; calls by dose curve;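 note: wild-type CHO-K1 cells; top concentration of the series differs between compounds; nearly all actives have a fitted effect of over 30% in size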). A digest of the protocol: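 CHO-K1 wt, 1000 cells/well, o/n 37C; cpds 15 conc, 3 h 37C, 0.76% DMSO; CellTiter-Glo, 30 min RT, luminescence.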
The nature of test [14]: qHTS assay to identify small molecule antagonists of the estrogen related receptor (ERR) signaling pathway from Tox21 library (AID 1224848). Note: nearly all actives have a fitted effect of over 50% in size. Note: potency is the fitted concentration of half-maximal effect. A digest of the protocol:
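Reading was by luminescence 30 min after ONE-Glo addition. Before that, ERR cells at 2,000 per well had rested 6 h at 37 C/5% CO2 and then received pin-tooled compounds in DMSO for 18 h at 37 C.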

Test [15] is described as follows: qHTS assay to identify small molecule agonists of the estrogen related receptor (ERR) signaling pathway from Tox21 library (AID 1224849; calls by dose curve; note: nearly all actives have a fitted effect of over 15% in size). Particulars: ERR reporter cell line, ONE-Glo luciferase, 18 h. A digest of the protocol:
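Six hours post-seeding at 37 C/5% CO2, ERR cells receive DMSO-solubilised compounds; after 18 h at 37 C, ONE-Glo reagent is applied and luminescence recorded.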

Test [16] is described as follows: qHTS RealTime-Glo MT Cell Viability Assay in HepG2 cells - 24 hour (AID 1224867). Note: nearly all actives have a fitted effect of over 50% in size. In outline: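 Real-time, nonlytic viability: 600 HepG2 cells/well mixed with NanoLuc enzyme plus prosubstrate; 5 h settle, compound (DMSO) added by pintool; luminescence monitored over 40 h at 37 C.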
Test [17] can be described thus: qHTS RealTime-Glo MT Cell Viability Assay in HEK293 cells - 32 hour (AID 1224868). Note: nearly all actives have a fitted effect of over 50% in size. Note: potency is the fitted concentration of half-maximal effect. In outline:
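Cells + reagent dispensed (600 cells/well, HEK293) → 5 h at 37 C/5% CO2 → 23 nL compound in DMSO pinned → 40 h at 37 C → luminescence read at 0, 8, 16, 24, 32, 40 h.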

The nature of test [18]: A CellTox Green Cytotoxicity Assay to monitor cytotoxicity in HEK293 cells - 0 hour (AID 1224869). Note: nearly all actives have a fitted effect of over 50% in size. In outline: (§1)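 Seeding of HEK293 cells together with cytotoxicity dye preceded a 5 h incubation at 37 C/5% CO2. Test compounds in DMSO were then added and fluorescence monitored across 40 h.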
Test [19] in a line: qHTS RealTime-Glo MT Cell Viability Assay in HepG2 cells - 40 hour (AID 1224870). Note: nearly all actives have a fitted effect of over 50% in size. A digest of the protocol:
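Real-time viability: cells seeded at 600 per well together with NanoLuc and cell-permeant prosubstrate, compounds added after 5 h incubation. Luminescence tracked at 0, 8, 16, 24, 32 and 40 h of exposure.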

Test [20] in a line: A CellTox Green Cytotoxicity Assay to monitor cytotoxicity in HEK293 cells - 40 hour (AID 1224871). Note: nearly all actives have a fitted effect of over 45% in size. Note: potency is the fitted concentration of half-maximal effect. A digest of the protocol: as §1

Values joined by “and” are separate entries in the source; they are usually repeats but may differ in a detail not shown here. Equal entries are not always repeated. Records with an inconclusive call do not appear. A structure can be active in one record and inactive in another. Active and inactive are the calls of the source. Unless noted, calls come from the whole dose curve; as a rule, active = well fitted curve in the direction sought with a large enough effect in the repeat runs; inconclusive = weak or mixed curves; inactive = no such curve, though single readings can be large; an effect the other way counts as inactive or inconclusive.
% is set by controls: 0 for no effect and ±100 for the full control effect.

Nuclear receptor subfamily 1 group I member 3 (Homo sapiens), sequence (Q14994 whole entry, looked up): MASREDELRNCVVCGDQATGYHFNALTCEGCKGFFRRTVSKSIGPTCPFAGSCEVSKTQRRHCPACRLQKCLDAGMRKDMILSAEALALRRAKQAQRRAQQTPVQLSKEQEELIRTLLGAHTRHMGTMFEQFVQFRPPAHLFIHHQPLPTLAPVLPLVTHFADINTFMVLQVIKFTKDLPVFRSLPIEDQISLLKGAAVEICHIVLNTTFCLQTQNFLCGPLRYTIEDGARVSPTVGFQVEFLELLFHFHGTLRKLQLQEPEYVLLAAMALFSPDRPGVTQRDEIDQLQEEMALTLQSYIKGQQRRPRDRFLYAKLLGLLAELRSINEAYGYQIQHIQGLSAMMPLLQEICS
Luciferin 4-monooxygenase (Photinus pyralis), sequence (P08659 whole entry, looked up): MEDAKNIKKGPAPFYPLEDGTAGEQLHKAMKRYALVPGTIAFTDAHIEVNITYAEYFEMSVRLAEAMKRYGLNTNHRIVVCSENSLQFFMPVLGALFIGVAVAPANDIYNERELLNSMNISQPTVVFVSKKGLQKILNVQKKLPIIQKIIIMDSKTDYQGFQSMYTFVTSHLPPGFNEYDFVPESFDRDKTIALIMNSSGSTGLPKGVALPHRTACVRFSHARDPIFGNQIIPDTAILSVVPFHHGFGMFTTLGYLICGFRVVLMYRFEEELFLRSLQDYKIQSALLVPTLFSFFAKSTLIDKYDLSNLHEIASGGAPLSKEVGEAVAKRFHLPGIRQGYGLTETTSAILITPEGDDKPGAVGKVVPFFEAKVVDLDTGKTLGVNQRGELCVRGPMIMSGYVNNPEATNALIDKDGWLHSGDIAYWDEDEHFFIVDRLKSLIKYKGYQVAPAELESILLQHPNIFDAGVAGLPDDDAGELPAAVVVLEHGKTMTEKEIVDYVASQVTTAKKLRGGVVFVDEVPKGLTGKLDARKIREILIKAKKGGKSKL
Thyrotropin receptor (Homo sapiens), sequence (P16473 whole entry, looked up): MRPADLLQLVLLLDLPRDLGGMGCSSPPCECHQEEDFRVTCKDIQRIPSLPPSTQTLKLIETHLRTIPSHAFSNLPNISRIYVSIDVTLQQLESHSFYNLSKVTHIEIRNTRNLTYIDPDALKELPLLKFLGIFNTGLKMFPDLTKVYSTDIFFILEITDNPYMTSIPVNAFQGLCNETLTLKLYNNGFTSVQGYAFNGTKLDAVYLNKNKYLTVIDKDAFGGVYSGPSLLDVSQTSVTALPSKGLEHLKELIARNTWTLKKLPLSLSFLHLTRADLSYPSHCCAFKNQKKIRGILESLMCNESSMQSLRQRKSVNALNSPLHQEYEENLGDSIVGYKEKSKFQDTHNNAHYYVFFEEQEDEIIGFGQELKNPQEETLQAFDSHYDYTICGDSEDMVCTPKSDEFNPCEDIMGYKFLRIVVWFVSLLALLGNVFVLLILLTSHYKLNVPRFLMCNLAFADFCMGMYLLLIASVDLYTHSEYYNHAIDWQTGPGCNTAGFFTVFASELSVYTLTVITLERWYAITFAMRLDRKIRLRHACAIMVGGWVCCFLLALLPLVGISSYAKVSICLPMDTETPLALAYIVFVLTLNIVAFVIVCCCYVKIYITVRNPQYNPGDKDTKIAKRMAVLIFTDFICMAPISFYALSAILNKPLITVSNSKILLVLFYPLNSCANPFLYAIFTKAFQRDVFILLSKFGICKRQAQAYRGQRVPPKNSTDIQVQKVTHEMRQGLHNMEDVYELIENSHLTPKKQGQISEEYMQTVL

In the case of `COC(C)COC(C)COC(C)CO` (configuration not stated), the Potency entry in [1], in test [2], in [3], in test [4], in [5] and in test [6] was “inactive” each time. Further, the Potency result in test [7], in test [8], in test [9], in test [10], in [12] and in [13] was “inactive” throughout. For the same compound, the Potency result in test [14], in [16], in test [17], in test [18] and in test [19] was “inactive” throughout. The compound was called inactive in test [11]. In test [15] (at 92.4 µM (top of the series)), the activity change, positive = activation was -7.02% (inactive) and 0.149% (inactive).
As to `c1ccc2c(c1)Oc1ccccc1S2`, the Potency in test [1] is 72.1 µM (active); in [20], 49.8 µM (active) and inactive. Moreover, the Potency entry in test [2], in test [3], in test [4], in [5], in test [6] and in [9] was “inactive” each time. For the same compound, the Potency result in test [10], in test [12], in test [13], in [16], in test [17] and in test [18] was “inactive” in each case. Further, in [19], the Potency entry was “inactive”. The call in [11] was inactive.
Take `CCCCC/C=C/C=C/C=O`: the Potency result in test [1], in [2], in [3], in [4], in test [5] and in test [6] was “inactive” in each case. The Potency entry in [8], in [9], in test [12], in [16], in test [17] and in test [18] was “inactive” throughout. The Potency result in test [19] was “inactive”. Further, the Potency result was “inactive and 54.5 µM (active)” in test [7]; “inactive and 54.5 µM (active)” in [14]; 54.5 µM (active) in test [20]. Besides, the compound was called inactive in [11]. Further, in test [15] (at 92.4 µM (top of the series)), the activity change, positive = activation is -1.92% (inactive) and -41.4% (inactive).
For `O=C(/C=C/c1ccccc1)OCc1ccccc1`, the Potency in test [1] was 17.8 µM (active) and 9.77 µM (active); in test [5] it was 29.8 µM (active). Further, the Potency entry in test [2], in test [3], in [4], in test [6], in test [7] and in [10] was “inactive” in each case. In addition, the Potency entry in test [12], in test [14], in [16], in test [17] and in test [18] was “inactive” in each case. Further, the activity change, positive = activation was 33.8% (active) in test [15] (at 42.5 µM (top of the series)) and 36.2% (active) in test [15] (at 92.4 µM (top of the series)).
`C[C@]12CC[C@H]3[C@@H](CCC4=CC(=O)CC[C@@]43C)[C@@H]1CC[C@@H]2C(=O)CO`: the Potency result in test [1], in test [2], in test [3], in test [4], in test [5] and in test [6] was “inactive” in each case. For the same compound, the Potency entry in [7], in test [8], in test [10], in test [16], in test [18] and in test [19] was “inactive” throughout. Also, the Potency is 27.3 µM (active) and 26.6 µM (active) in test [14]; 24.5 µM (active) in test [17]. The results for the activity change, positive = activation in [15] (at 42.5 µM (top of the series)) and in [15] (at 92.4 µM (top of the series)) were -34.2% (inactive) and -55.9% (inactive), respectively.
With `CC(C)OB(OC(C)C)OC(C)C`, the Potency result in test [1], in test [2], in [3], in test [4], in test [5] and in [6] was “inactive” in each case. The Potency entry in test [7], in test [8], in test [10], in [12], in [13] and in test [14] was “inactive” throughout. Further, the Potency result in test [16], in [17], in test [19] and in [20] was “inactive” throughout. The compound was called inactive in test [11]. The activity change, positive = activation in test [15] (at 92.4 µM (top of the series)) is -0.608% (inactive) and 0.13% (inactive).
